The source made the active and inactive calls. Rule for the calls: active = hit-call score of the fitted dose curve at least 0.9, where 1 is the maximum; inactive = score below 0.9.
Experiments:
[1] = UKN5_HCS_SBAD2_cell_viability: Viability Assessment in the University of Konstanz (UKN) Leist Lab Neurite Outgrowth Assay in human iPSC-derived immature Dorsal Root Ganglia Neurons (UKN5) (AID 2284056)
Summary of the method: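 iPSC-derived immature peripheral neurons (SBAD2) seeded on Matrigel with CHIR99021, SU5402 and DAPT, dosed 1 h later for 24 h. Viability from Hoechst H-33342 and calcein-AM live staining, high-content imaging; bidirectional fit versus DMSO.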

[2] = UKN5_HCS_SBAD2_neurite_outgrowth: University of Konstanz (UKN) Leist Lab Neurite Outgrowth Assay in human iPSC-derived immature Dorsal Root Ganglia Neurons (UKN5) (AID 2284070); conditions: actives raise or lower the signal
Summary of the method: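 Neurite area from calcein-AM high-content images after 24 h exposure (staining included), with H-33342 for viability, fitted both directions against DMSO. Cells: thawed immature SBAD2 peripheral neurons, 100.000 cells/cm2, with CHIR99021, SU5402, DAPT; dosing 1 h after seeding.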

Question: Which results are given for `CC(=O)Oc1ccccc1C(=O)O`?
Answer: outcome [1]: inactive; outcome [2]: inactive

From PubChem BioAssay (EPA / NIEHS)
